pAkt inh – blocks phosphorylation of Akt | Neuro2A IGF-stimulated pAkt S473 HTRF, 20 min; stronger effect = lower value | 360,000 compounds, 0.32% hits | activity change, % for hits at 50 µM; in the data active means activity change below about -80%; inconclusive means mostly about -51% to -80%; further: on the % scale 0 is the no-effect control and ±100 the full control effect
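Neuro2A cells in DMEM with 0.5% FBS, overnight at 37 deg C, given compound at single 50 µM final, then IGF (6 nM final) for 20 min at 37 deg C. Lysed; phospho-Akt Ser473 by HTRF after 24 h, 665/615 ratio.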
CCT modulator – changes cytosolic chaperonin activity | purified chaperonin ATPase assay, HTRF ADP detection, 30 min | activity change, % (no concentration beside the values), hits read low | 360,000 compounds, 0.3% hits; in the data active means activity change below about -30%; further: on the % scale 0 is the no-effect control and ±100 the full control effect
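Nucleotide hydrolysis assay: TRiC at 20–40 nM final (set by batch activity) with 10 uM ATP, 30 min at 37 °C, in presence of 76 uM compound. Detection by competitive ADP HTRF, 30 min ambient.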
BRCA1 expr act – activators of BRCA1 expression. MCF7-BRCA1-FFLuc reporter, luminescence, 48 h; response scale: scaled: vehicle 0%, 10 µM genistein 100%. Potency, µM (titrated, usually from 46.1 µM), for the others: top-dose activation, actives largely listed as activators. 380,000 compounds, 1.1% hits. AID 624202; further: potency means the concentration at half of the fitted maximal effect; nearly all actives have a fitted effect of over 80% in size
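Quantitative HTS in MCF7 cells stably reporting BRCA1 expression via firefly luciferase. Compound treatment lasts 48 h at 37 °C in phenol-red free MEM. Activation is expressed relative to genistein at 10 microM and DMSO.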
A-T KAP1 phos – potential ataxia-telangiectasia treatment | Potency, µM (series often up to 57.5 µM), for inactives: at the top dose activation, hits mostly activators | AID 485349 | 320,000 compounds, 0.19% hits | F2112 A-T fibroblasts, KAP-1 phosphorylation AlphaLISA; neocarzinostatin DNA damage 30 min before lysis; further: potency means the concentration at half of the fitted maximal effect; % of control where 0% means no effect; nearly all actives have a fitted effect of over 45% in size
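hTERT-immortalized A-T patient fibroblasts (F2112), 500 cells/well in OPTI-MEM, 1% FBS, got compounds for 60 min, then NCS for 30 min at 37C. Lysates were then assayed for phospho-KAP-1 by AlphaLISA (anti-pKAP1 donor, anti-KAP1 acceptor beads), 6 hr at 25C.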
Mm-Cpn inhibitor – inhibitors of Methanococcus maripaludis chaperonin TRiC (MmCpn). 330,000 compounds, 0.031% hits. purified Mm-Cpn ATPase, ADP Transcreener TR-FRET. Potency, µM (series often up to 76.9 µM), inactives show at the top dose activity, negative = inhibition, most hits filed as inhibitors; further: potency means the concentration at half of the fitted maximal effect; on the % scale 0 is the no-effect control and ±100 the full control effect; nearly all actives have a fitted effect of over 80% in size
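Purified archaeal Mm-CPN (25nM final) preincubated 10 min at 37degC with compound, then 10uM ATP for 30 min at 37degC; ADP measured by HTRF Transcreener TR-FRET; buffer 30 mM TRIS pH 7.4, 100mM KCl, 5mM MgCl2, 1mM DTT.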
* = called active by the depositor; i = inactive; ? = inconclusive; . = no result shown; [ ] = remark or other dose. Rows were chosen to be rich in hits. Some 1.8% of all compounds tested hit in one or more screens of this group. Unless noted, the call rests on the fitted dose curve; in most records, active means well fitted curve in the direction sought with a large enough effect; inconclusive means small, poorly fitted or top-dose-only effect, or another doubt; inactive means no such curve, though single readings can be large; an effect the other way counts as inactive or inconclusive.

SMILES	pAkt inh	CCT modulator	BRCA1 expr act	A-T KAP1 phos	Mm-Cpn inhibitor
CC(C)(Cc1ccccc1)/[N+]([O-])=C\c1ccc(C(F)(F)F)cc1	i	0	-1%	7%	1%
COc1ccc(-c2cc(C(F)(F)F)c(C#N)c(SCC(=O)Nc3ccccc3C#N)n2)cc1	i	-45*	3%	1%	-6%
N=C1SCC(=O)N1c1nc(-c2ccccc2)cs1	i	0	7.9µM*	-9%	-2%
O=C(Nc1ccncc1)c1cn(-c2ccccc2)nc1-c1cccs1	i	-1	28%	.	-22%
O=c1c2sc3ccccc3c2n(Cc2ccc(Cl)cc2)c(=O)n1Cc1ccco1	.	.	2%	.	.
CCOC(=O)N1CCN(C(=O)CN(Cc2ccc(Cl)cc2)S(=O)(=O)c2ccccc2)CC1	-103%*	-4	-30%	-2%	4%
COc1cc2nc(NC3CCN(C)CC3)nc(N3CCCN(C)CC3)c2cc1OC	.	.	-26%	.	.
O=C(Cc1cccs1)Nc1nc2c(s1)CCCC2	i	-1	4µM*	7%	-16%
COc1ccc(C(CNC(=O)C(Cc2ccccc2)NC(N)=O)N(C)C)cc1 (stereo not given)	i	1	1%	0.89µM*	1%
COc1cc(Cl)ccc1OCc1cc(C(=O)N(C)C2CCOC2)no1 (stereo not given)	i	-6	13µM*	-1%	-13%
Cc1ccc(S(=O)(=O)N2CC=C(c3c(C)n(CC(=O)N4CCCC4)c4ccccc34)CC2)cc1C	.	.	-8%	.	.
CSc1ccc(C2=CC(=O)C[C@H](c3ccc(F)cc3)C2)cc1	i	-39*	12%	0%	-8%
Cc1ccc(Nc2nc(N)nc(COC(=O)C3=COCCO3)n2)cc1	i	1	4µM*	6%	2%
Cc1ccc(C)c(Cn2nnc(C(=O)Nc3ccc4c(c3)OCCO4)c2N)c1	i	0	40%	1%	-1%
Cc1ccc(S(=O)(=O)N2CCN(C(=O)CN3CCCC3)C2)cc1	i	1	2%	1%	1%
CCOc1ccc(-c2cn(-c3ccc(OC)cc3)c(SC)n2)cc1	i	1	11µM*	3%	0%
c1coc(CNc2ncnc3c2nc2n3CCCC2)c1	.	.	1%	.	.
CCCc1nc2c3ccccc3ccn2c1Cc1ccccc1	i	-19	11µM*	.	.
Cc1ccc(-c2[nH]ncc2CNCc2ccccc2)cc1	.	.	-3%	.	.
Cc1cnc(C(=O)OCC(=O)c2c[nH]c3ccccc23)cn1	i	-5	-11%	7%	0%
Cn1nc(C(=O)NCc2ccccc2)c2c1-c1ccccc1S(=O)(=O)C2	i	-1	2%	-3%	1%
COc1ccc(-c2nc3n(c2C)Cc2ccccc2-3)cc1	i	0	32%	22µM*	-6%
Cc1ccc(NC(=O)Cn2c(=O)n(CCCCC(=O)NCc3ccco3)c(=O)c3ccccc32)cc1	-113%*	-1	-16%	0%	2%
COc1ccccc1N(CC(=O)NC1CCCC1)C(=O)c1csnn1	-121%*	2	4%	-10%	1%
Nc1nc(CSC(=S)N2CCCCC2)nc(Nc2ccccc2)n1	i	-1	14µM*	1%	?
SMILES	pAkt inh	CCT modulator	BRCA1 expr act	A-T KAP1 phos	Mm-Cpn inhibitor
N#Cc1cnc2sc3ccccc3n2c1=N	-118%*	-3	?	.	0%
O=C(Oc1ccc(-c2nccc(-c3ccccn3)n2)cc1)c1cccc(C(F)(F)F)c1	-96%*	0	90%	-1%	1%
CC1CCC(NC(=O)CCNC(=O)c2ccc(Br)cc2)CC1 (stereo not given)	i	-2	4.5µM*	-5%	0%
COc1ccccc1-c1sc2cc3c(cc2c1C#Cc1ccccn1)OCO3	i	0	0%	10%	32µM*
CN(C)c1cc(Nc2ccc(O)cc2)c([N+](=O)[O-])c2nonc12	i	-1	-4%	7.1µM*	1%
Cc1ccc(OCc2nc(-c3ccccc3)no2)cc1	i	-3	8.9µM*	11%	-1%
CCCCCCCCCC[n+]1cc(Br)cc(Br)c1	.	.	-79%	.	.
Cc1n[nH]c(C)c1CCCCOc1ccccc1	i	-3	-2%	4%	1%
COc1cc(OC)c(/C=C/c2cc(/C=C/c3c(OC)cc(OC)cc3OC)[n+](C)c3ccccc23)c(OC)c1	.	.	-68%	.	.
COc1ccc(CC(=O)Nc2nc(C(C)(C)C)cs2)cc1	i	-67*	-16%	-2%	3%
O=C(Nc1nccs1)c1ccc(CSc2ccccc2)o1	i	-1	2.8µM*	2%	0%
Cc1cc(Br)ccc1NC(=O)c1c(C)oc2ncnc(N3CCCCC3)c12	.	.	0%	.	.
C[C@@]12CCC=C[C@H]1[C@H](c1ccc3ccccc3c1/C=C/c1ccccc1)N(Cc1ccccc1)C2=O	i	-1	15%	-10%	0%
O=C(CNS(=O)(=O)c1ccccc1)N1CCc2ccccc2C1	i	-1	11µM*	11%	0%
CC(C)CN1CC(COCc2ccccc2)Oc2ccccc2S1(=O)=O (stereo not given)	i	-1	3%	7%	1%
O=C(CSc1ncnc2nc[nH]c12)c1ccccc1	i	-3	73%	.	-4%
COc1ccccc1NC(=O)CSc1nnc(Cc2cccn2C)n1CCc1ccccc1	-83%*	1	-4%	-1%	-1%
C/C(=N\NC(=O)c1sccc1C)c1ccncc1	i	0	?	3%	2%
Cn1cc(S(=O)(=O)N2CCCCC2)cc1C(=O)NCc1ccc(Cl)cc1	.	.	-5%	.	.
COc1cc2nc(NC3CCN(C)CC3)nc(NC3CCN(C)CC3)c2cc1OC	.	.	0%	.	.
COc1cccc(C(=O)Nc2nnc(-c3ccccc3)s2)c1OC	i	-1	1.8µM*	10%	-7%
COc1cccc(/C=N/NC(=O)c2[nH]nc3c2CCc2ccccc2-3)c1	i	-2	-56%	-3%	1%
O=C(COC(=O)COc1cccc(C(F)(F)F)c1)NC1CCCC1	i	-2	-2%	0%	1%
O=C(CNC(=O)c1ccco1)Nc1ccc(Cl)cc1	i	-4	13µM*	-5%	0%
COc1ccc([C@H]2CC(=O)C=C(c3ccc(SC)cc3)C2)cc1	i	-2	73%	1%	0%
COc1ccc(C2NN=C(c3ccc(C)cc3)S2)cc1 (stereo not given)	i	-1	1.8µM*	16%	-4%
CCn1nnnc1SCC(=O)c1ccc2c(c1)OCCO2	-104%*	-6	-9%	-4%	-3%
COc1ccc(CCn2c(C)nc3c(c(=O)c4ccccc4n3C)c2=O)cc1	i	2	-39%	-1%	2%[15.4 µM]
